TsaE inh: YjeE (TsaE) inhibition, E. coli. Potency, µM. purified YjeE enzyme, qHTS inhibition assay. P0AF67. 71,000 compounds, 0.05% hits
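Fluorescence polarization of a BODIPY Texas Red–ADP probe (2 uM) bound to purified YjeE (10 uM) was read after 15 min room-temperature incubation with compounds. Loss of polarization marks inhibitors; ADP serves as titrated control.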
ALOX15 inhib: inhibitors of human 15-lipoxygenase (ALOX15); Potency, µM (highest dose often 57.1 µM), for inactives: at the highest dose activity change, negative = inhibition, actives largely listed as inhibitors; 74,000 compounds, 1.4% hits; purified 15hLO-1, xylenol orange hydroperoxide absorbance; P16050; note: potency is the fitted concentration of half-maximal effect; % is set by controls: 0 for no effect and ±100 for the full control effect; nearly all actives have a fitted effect of over 55% in size
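Purified human 15hLO-1 (40 nM final) in 25 mM Hepes pH 7.5, 0.01% Triton X-100 was preincubated with compound 15 min at room temperature, then reacted 6 min with 50 uM arachidonic acid; hydroperoxide detected by Fe-XO, 573/405 nm absorbance ratio.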
Hsp90 Hop PPI: changes Hsp90-Hop TPR2A binding signal, up or down. AlphaScreen TPR2A-His6 binding biotin-Hsp90 C-terminal peptide. Potency, µM (highest dose often 57 µM), for the others: at the highest dose activity change, negative = inhibition. 71,000 compounds, 0.44% hits. AID 595; active = well fitted curve in either direction with a large enough effect; inconclusive = small, poorly fitted or top-dose-only effect, or another doubt; note: potency is the fitted concentration of half-maximal effect; % is set by controls: 0 for no effect and ±100 for the full control effect
Tau fil binding: binds recombinant human tau filaments | P10636 | recombinant tau filaments, thioflavin S fluorescence, 15 h; filaments grown with octadecylsulfate alongside compound | Potency, µM (doses to about 57.1 µM), for the others: at the top dose activity change, negative = inhibition | 71,000 compounds, 2% hits;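 note: potency is the fitted concentration of half-maximal effect; % is set by controls: 0 for no effect and ±100 for the full control effect; actives lower thioflavin S fluorescence by blocking filaments or displacing dye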
Target sequence (P10636 whole entry, looked up): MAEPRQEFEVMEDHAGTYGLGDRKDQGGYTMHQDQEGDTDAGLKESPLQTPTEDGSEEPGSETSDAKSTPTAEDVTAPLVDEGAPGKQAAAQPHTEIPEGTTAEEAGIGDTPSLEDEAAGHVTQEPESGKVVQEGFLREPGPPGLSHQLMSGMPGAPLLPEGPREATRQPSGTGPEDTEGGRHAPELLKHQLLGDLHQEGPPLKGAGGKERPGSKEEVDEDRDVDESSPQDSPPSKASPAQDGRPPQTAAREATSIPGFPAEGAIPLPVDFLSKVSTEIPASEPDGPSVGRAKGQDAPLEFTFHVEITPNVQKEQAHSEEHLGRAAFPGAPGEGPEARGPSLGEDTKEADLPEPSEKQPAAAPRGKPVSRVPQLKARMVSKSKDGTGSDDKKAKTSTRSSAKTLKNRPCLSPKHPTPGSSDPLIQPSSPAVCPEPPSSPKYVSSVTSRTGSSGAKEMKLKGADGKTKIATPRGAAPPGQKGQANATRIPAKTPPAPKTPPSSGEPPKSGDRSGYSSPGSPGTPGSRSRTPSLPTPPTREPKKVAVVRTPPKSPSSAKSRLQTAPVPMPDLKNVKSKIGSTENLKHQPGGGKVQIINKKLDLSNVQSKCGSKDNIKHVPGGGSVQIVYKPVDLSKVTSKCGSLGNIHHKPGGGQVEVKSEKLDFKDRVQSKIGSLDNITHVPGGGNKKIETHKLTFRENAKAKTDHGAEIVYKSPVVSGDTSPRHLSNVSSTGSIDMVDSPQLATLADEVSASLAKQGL
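Recombinant tau protein (human, 1 uM final) plus 30 uM ODS in HEPES pH 7.4 with NaCl, DTT and thioflavine S. Compound present from the start; fluorescence at 510 nm after 15 h, 37 C.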
Pol III holo inh: inhibitors of bacterial DNA polymerase III holoenzyme; reconstituted DNA polymerase III holoenzyme replication, biochemical; Potency, µM (doses to about 57.1 µM), inactives show at the top dose activity change, negative = inhibition; 71,000 compounds, 0.25% hits; AID 603; note: potency is the fitted concentration of half-maximal effect; % is set by controls: 0 for no effect and ±100 for the full control effect
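Reconstituted *E. coli* holoenzyme (0.35 nM Pol III, 1 nM beta, 154 nM SSB, 2 nM primase) was preincubated with compound for 15 min at RT. Synthesis on 1.4 nM ssM13Gori ran 35 min, then was stopped with PicoGreen/EDTA and read as dsDNA fluorescence.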
The depositor's hits bear a star; i = inactive; ? = inconclusive; . = no result given; ! = not active in a repeat; [ ] = another dose, or the depositor's remark. Only some compounds are listed: those with a hit (about 3.3% of all), similar ones and a draw of the others. Unless noted, calls come from the whole dose curve; as a rule, active = well fitted curve in the direction sought with a large enough effect; inconclusive = small, poorly fitted or top-dose-only effect, or another doubt; inactive = no such curve, though single readings can be large; an effect the other way counts as inactive or inconclusive.

SMILES | TsaE inh | ALOX15 inhib | Hsp90 Hop PPI | Tau fil binding | Pol III holo inh
CCOc1ccccc1N1CCN(S(=O)(=O)c2ccc3c4c(cccc24)C(=O)N3)CC1 | i | -24% | -23% | 16µM* | -13%
COc1ccc(N2CCN(Cc3cc(=O)oc4ccc(Cl)cc34)CC2)cc1 | i | 4% | -3% | -13% | -7%
COc1ccc(O[C@H]2C=C[C@@H](c3ccccc3)O[C@H]2CO/N=C2/c3cc(OC)ccc3O[C@@H](c3cccc(OC)c3)[C@H]2O)cc1 | . | 0%[11.4 µM] | . | . | .
O=C1CCCC=C1[C@H](CCc1ccccc1)OC(=O)c1ccc(Br)cc1 | . | 3%[11.4 µM] | . | . | .
N=C1C=CC=C2C1=NC1(CCCCC1)N2O | i | -13% | ? | 16µM* | -7%
Cc1ccc(C)c2[nH]c(=O)c(CN(Cc3ccc4c(c3)OCO4)Cc3nnnn3Cc3ccco3)cc12 | i | 25µM* | -18% | 14% | -22%
CC#C[C@]1(O)CC[C@H]2[C@@H]3CCC4=CC(=O)CCC4=C3[C@H](c3ccc(N(C)C)cc3)C[C@@]21C | i | 10µM* | ? | 32µM* | -4%
C[C@H]1[C@H](C)CC[C@@]2(C(=O)O)CC[C@]3(C)C(=CC[C@H]4[C@@]5(C)C[C@@H](O)[C@H](O)[C@@](C)(CO)[C@@H]5CC[C@@]43C)[C@@H]12 | i | . | 4% | 29% | -6%
CO[C@@H]1COC(=O)CC=C[C@@H](C)[C@@H]2C=C[C@@H](O)[C@@H](COC(=O)C/C=C\[C@H]1C)O2 | . | 11%[11.4 µM] | . | . | .
CCOc1ccc(C2C(C#N)=C(N)SC(N)=C2C#N)c(OCC)c1 | i | 10µM* | -8% | 63% | 2%
O=C1C(C=NCc2ccco2)=C(O)c2ccccc21 | i | -7% | -8% | 25µM* | -5%
COc1ccc2[nH]c(=O)c(CN(Cc3ccccc3OC)Cc3nnnn3CC3CCCO3)cc2c1 (stereo not drawn) | i | 20µM* | -3% | 96% | -1%
O=C1CSC(=Nc2ccccc2Cl)N1 | i | 5% | -4% | -6% | -7%
COc1ccc([C@@H]2CC(=O)c3c(O)cc(O[C@@H]4O[C@@H](CO[C@@H]5O[C@@H](C)[C@@H](O)[C@@H](O)[C@H]5O)[C@@H](O)[C@@H](O)[C@H]4O)cc3O2)cc1O | i | . | -3% | 152% | -7%
Nc1ccc(S(N)(=O)=O)cc1 | i | 1% | 3% | 2% | -4%
O=c1c(-c2ccccc2)nc2cnc(N3CCOCC3)nc2n1CCc1ccccc1 | i | -8% | 5µM* | 2% | -4%
C#C[C@H](N)CCC(=O)O | i | 3% | -5% | 2% | -3%
COc1ccc(-c2cc(=O)c3c(O)c(OC)c(OC)c(OC)c3o2)cc1OC | . | -6% | . | . | .
CCN1CCN(c2nc3ccccc3nc2C(C#N)C(=O)OCc2ccccc2)CC1 (stereo not drawn) | i | -10% | -21% | 1.3µM* | -4%
COc1ccc2[nH]c(C(=O)O)c(NS(=O)(=O)c3ccc(OC)c(OC)c3)c2c1 | i | -22% | -13% | 20µM* | -7%
CCn1cc(C(=O)O)c(=O)c2ccc(Cc3ccccc3)nc21 | i | . | -11% | -3% | -3%
COC(=O)C1=C(C)Nc2ccc(C)cc2S1 | i | 10µM* | -5%[2.3 µM] | 20µM* | -3%
Cc1ccc(S(=O)(=O)CCC(=O)c2ccc(O)cc2O)cc1 | i | -13% | 0% | -12% | -9%
COc1cc(C(=O)Nc2ccc(N(C)C)cc2)cc(OC)c1OC | i | -9% | -22% | 10µM* | -5%
O=C(Nc1nc(-c2ccc(Cl)s2)cs1)c1ccncc1 | i | -1% | -2% | 25µM* | 0%
SMILES | TsaE inh | ALOX15 inhib | Hsp90 Hop PPI | Tau fil binding | Pol III holo inh
C=C(CO)[C@H]1Cc2c(ccc3c2O[C@H]2COc4cc(OC)c(OC)cc4[C@@H]2C3=O)O1 | i | . | -9% | ? | -5%
N#CC1=C(N)Oc2n[nH]c(-c3cccs3)c2C1c1ccoc1 (stereo not drawn) | i | 10µM* | -15% | 12% | -15%
Cc1cccc(Nc2n[nH]c(=S)s2)c1C | i | 10µM* | -9% | 4% | 5%
C[N+](C)(C)CCN[N@@+]1(C)CCCc2ccccc21 | i | 26%[11.4 µM] | -1%[11 µM] | -15%[11.4 µM] | 1%[11.4 µM]
CCOC(=O)c1sc(=S)n(-c2cc(OC)ccc2OC)c1N | i | 13µM* | -7% | 0% | -7%
Cc1cccc2cc(CN(CCCO)C(=O)Nc3cccc(Cl)c3)c(=O)[nH]c12 | i | 20µM* | -8% | 8% | -2%
COc1cc(CN2CCC(C(=O)NC3CCCC3)CC2)cc(OC)c1O | i | 25µM* | -9% | 7% | -2%
Nc1ccc(O)cc1 | ? | ? | -7% | 16µM* | -18%
CC1(C)O[C@@H]2O[C@H]([C@@H]3COC(C)(C)O3)[C@H](N)[C@H]2O1 | i | 4%[11.4 µM] | -2%[11 µM] | 6%[11.4 µM] | -9%[11.4 µM]
Nc1nc2c(s1)CCc1c-2cnn1-c1ccccc1 | i | 2.5µM* | -26% | 20µM* | ?
O=C(/C=C/c1ccc(O)cc1)c1ccc(O)cc1O | . | -10%[11.4 µM] | . | . | .
CC(=O)N(C)c1nc(-c2ccc(Cl)cc2)cs1 | i | 4% | 5% | 2% | -3%
CCOC(=O)c1[nH]cc(-c2ccccc2)c1N1CCOCC1 | i | 25µM* | -4% | -5% | -1%
CN1[C@@H]2CC(OC(=O)[C@@H](CO)c3ccccc3)C[C@H]1[C@H]1O[C@H]12 (stereo partly drawn) | i | 9% | 0% | -2% | -3%
O=C(O)C(S)[C@@H](S)C(=O)O (stereo partly drawn) | . | 7.9µM* | . | . | .
CCOC(=O)C1CCN(C(=O)Nc2ccc3nc(-c4ccco4)c(-c4ccco4)nc3c2)CC1 | i | 5µM* | -28% | 0.79µM* | 13µM*
COC(=O)c1cc(Cc2ccc(N)c(C(=O)OC)c2)ccc1N | i | 25µM* | ? | ? | -1%
CCCCCCOC(=O)C(C#N)c1nc2ccccc2nc1N1CCOCC1 (stereo not drawn) | i | -15% | -6% | 2.5µM* | 20%
COc1cc(/C=C/C(=O)N2CCCCC2=O)cc(OC)c1OC | . | 4%[25.6 µM] | . | . | .
COc1ccc(C(c2nnnn2Cc2ccc(F)cc2)N2CCN(c3ccccc3)CC2)cc1 (stereo not drawn) | i | -5% | -8% | -2% | -5%
CC(=O)C1=C(C)Nc2cc(C(F)(F)F)ccc2S1 | i | 13µM* | -17% | 32µM* | -5%
Cc1ccc2cc(CN(Cc3ccc4c(c3)OCO4)Cc3nnnn3Cc3ccco3)c(=O)[nH]c2c1C | i | 25µM* | -9% | 41% | -21%
O=C1C=C[C@@H](O)[C@H]2[C@@H]3C(=O)N(C[C@@H]4CCCO4)C(=O)[C@@H]3CC[C@H]12 | . | 8%[11.4 µM] | . | . | .
CN1CCN(Cc2c(O)ccc3occ(C(=O)c4ccccc4)c23)CC1 | i | -3% | -2% | -18% | -3%
O=C(Nc1ccc(Cl)cc1C(=O)Nc1ccncc1)c1ccco1 | i | 2.5µM* | -6% | -17% | 2%
O=c1c2ccccc2nnn1CSc1nnc(-c2cccnc2)n1-c1ccccc1F | i | 1% | -4% | 22% | -1%
